In PubChem BioAssay (NCI):
This is part of a sample that, as a whole, favours compounds with a hit. Of some 83,000 tested, about 20% had one in any assay.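 Cell lines were cultured in 96-well plates, exposed to a single compound concentration, and assessed for percent growth 48 hours later.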 Unmarked numbers belong to inactive results. The source made the active and inactive calls. Rule for the calls: active = growth percent below 10; inactive = the rest.

Columns and labels:
Test in all cases: NCI-60 one-dose screen, 48 h (100 = growth as untreated, 0 = no growth, -100 = all killed)
Details in all cases: 10 µM
NCI-H23 lung = system: NCI-H23 lung
NCI-H226 lung = system: NCI-H226 lung
NCI-H322M lung = system: NCI-H322M lung
HOP-62 NSCLC = system: HOP-62 NSCLC
NCI-H460 lung = system: NCI-H460 lung
HOP-92 NSCLC = system: HOP-92 NSCLC
NCI-H522 lung = system: NCI-H522 lung
A549/ATCC NSCLC = system: A549/ATCC NSCLC
786-0 renal = system: 786-0 renal
COLO 205 colon = system: COLO 205 colon

| SMILES | growth (NCI-H23 lung) | growth (NCI-H226 lung) | growth (NCI-H322M lung) | growth (HOP-62 NSCLC) | growth (NCI-H460 lung) | growth (HOP-92 NSCLC) | growth (NCI-H522 lung) | growth (A549/ATCC NSCLC) | growth (786-0 renal) | growth (COLO 205 colon) |
| --- | --- | --- | --- | --- | --- | --- | --- | --- | --- | --- |
| COc1nc(N)nc2c1ncn2C1OC(CO)CC1O (stereo not given) | 103% | 103% | 96.8% | 100% | 115% | 95.3% | 106% | 111% | 95.4% | 104% |
| CCOc1ccccc1/C=N/Nc1nc2ccccc2o1 | 91.8% | 103% | 113% | 97.2% | 102% | 87.9% | 110% | 98.6% | 116% | 121% |
| CC(=O)OCC1=CC2OC(=O)C3=COC(OC4OC(CO)C(O)C(O)C4O)C1C32 (stereo not given) | 72.4% | 105% | 104% | 108% | 120% | 89.3% | 93.5% | 138% | 98.9% | 114% |
| CC(C)COC(=O)COC(=O)OCCOCCOC(=O)OCC(=O)OCC(C)C | 100% | 100% | 118% | 98.1% | 114% | 95.7% | 95.9% | 109% | 103% | 117% |
| CC(=O)c1ccc(C)c(N)c1 | 81.5% | 95.8% | 121% | 99.6% | 111% | 92.9% | 99.9% | 92.8% | 103% | 110% |
| CNC(=S)NC(C)(C)C | 104% | 102% | 98.4% | 101% | 113% | 83.1% | 98% | 98.3% | 101% | 119% |
| O=C(CN1CCNCC1)N1CCOCC1 | 93.3% | 116% | 106% | 103% | 117% | 103% | 111% | 95.4% | 101% | 110% |
| CCOC(=O)CCCS(C)(=O)=O | 98.6% | 109% | 120% | 102% | 110% | 87% | 109% | 109% | 110% | 110% |
| COc1cc2c(cc1O)CC[C@@H]1C2CC[C@@]2(C)C1CC[C@@H]2O (stereo not given in full) | 406% | 57.7% | 53.5% | 33.3% | 8.58% (active) | 79.8% | 1.84% (active) | 13.9% | 36% | 82.5% |
| Cc1cc(NC(=O)CSCC(=O)O)no1 | 102% | 110% | 96.7% | 96.3% | 110% | 107% | 101% | 97.2% | 103% | 110% |
| O=c1cc2oc3cc(O)c(O)cc3c(-c3ccccc3O)c-2cc1O | 82.4% | 87% | 57.5% | 63% | 96% | 7.48% (active) | 66.8% | 108% | 57.2% | 126% |
| O=c1cc(-c2ccccc2)oc2c1ccc1ccccc12 | 85.2% | 86.3% | 96% | 99.5% | 97.1% | 50.5% | 79.3% | 73.6% | 99.4% | 85.8% |
| O=c1c2ccccc2c(Br)c(Br)c2ccccc12 | 78.1% | 74.2% | 119% | 112% | 116% | 83.7% | -33.9% (active) | 95.1% | 84.3% | 55% |
| CCCCCCCCCCCCCC(=O)Oc1ccc[nH]c1=O | 105% | 92.7% | 87% | 94.1% | 105% | 84.9% | 90.7% | 89.4% | 89.7% | 112% |
| CC(C)OC(=O)c1cc(NC(=S)OC(C)C)ccc1Cl | 79.7% | 86.6% | 85.8% | 91.5% | 108% | 73.8% | 77.4% | 70.6% | 82.2% | 102% |
